Consider 15 molecules from PubChem BioAssay (NCI).

Compounds without any hit were thinned out: in the full panel of roughly 83,000, 20% have a hit.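 Testing used 96-well plates and a 48-hour single-concentration exposure. Example: -40 means 40% of the starting cells died.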 A number with no mark means an inactive call. The source made the active and inactive calls. The calls were made as follows: active = growth percent below 10; inactive = the rest.

Test systems include NCI-H23 lung; NCI-H226 lung; HOP-62 NSCLC; NCI-H460 lung; HOP-92 NSCLC; NCI-H522 lung; A549/ATCC NSCLC; 786-0 renal; COLO 205 colon.
Holding throughout (assay): NCI-60 one-dose screen, 48 h (100 = growth as untreated, 0 = no growth, -100 = all killed)
Holding throughout (details): 10 µM

As to `COc1cc(OC)c2c(=O)c(O)c(-c3ccccc3)oc2c1`, the growth is 79.8% in the assay with NCI-H23 lung; 69.3% in the assay on NCI-H226 lung; 67.7% in the assay with HOP-62 NSCLC; 53.5% in the assay with NCI-H460 lung; 52% with HOP-92 NSCLC; 72.5% in the assay on NCI-H522 lung. Further, the growth with A549/ATCC NSCLC is 77.3%; with 786-0 renal, 70.8%; in the assay with COLO 205 colon, 104%.
As for `COc1ccc(-c2cc(-c3ccc(Cl)cc3)nc(SCCCCCCC(=O)NO)n2)cc1OC`, the growth in the assay with NCI-H23 lung is 42.7%; with NCI-H226 lung, 69.3%; in the assay on HOP-62 NSCLC it was 62.4%; in the assay on NCI-H460 lung, 19.7%; with HOP-92 NSCLC it was 40.6%; with NCI-H522 lung, 45.4%. The growth with A549/ATCC NSCLC was 58.5%; in the assay on 786-0 renal, 51.3%; with COLO 205 colon it was 66.4%.
`OCC1OC2C(NC(=S)N2c2ccccc2)C(O)C1O` (stereo not given): the growth was 102% in the assay with NCI-H23 lung; 95.5% in the assay on NCI-H226 lung; 101% in the assay with HOP-62 NSCLC; 105% in the assay with NCI-H460 lung; 90.5% in the assay on HOP-92 NSCLC; 104% in the assay with NCI-H522 lung. Also, the growth was 93.9% in the assay with A549/ATCC NSCLC, 110% in the assay with 786-0 renal and 105% in the assay on COLO 205 colon.
As for `CC(=O)COc1ccc(Cl)cc1Cl`, the growth was 106% in the assay on NCI-H23 lung; 93% in the assay with NCI-H226 lung; 110% in the assay with HOP-62 NSCLC; 110% in the assay with NCI-H460 lung; 91% with HOP-92 NSCLC; 107% in the assay on NCI-H522 lung. Also, the growth in the assay with A549/ATCC NSCLC was 107%; in the assay with 786-0 renal it was 103%; in the assay with COLO 205 colon, 114%.
For `O=S(=O)(Oc1ccc(-c2ccc3sccc3c2)cc1)c1ccccc1`, the growth is 89% in the assay with NCI-H23 lung; 92.5% in the assay on NCI-H226 lung; 113% with HOP-62 NSCLC; 103% in the assay on NCI-H460 lung; 111% in the assay on HOP-92 NSCLC; 87.3% in the assay on NCI-H522 lung. Moreover, the growth in the assay on A549/ATCC NSCLC is 100%; in the assay with 786-0 renal, 100%; in the assay with COLO 205 colon it was 109%.
Regarding `CCCCN(CCCC)C(=O)[C@H](CC)[C@@H]1CC[C@@H](C)[C@@H]([C@H](C)[C@@H](O)[C@@H](C)C(=O)[C@H](CC)C2O[C@]3(C=CC(=O)[C@]4(CC[C@@](C)([C@H]5CC[C@](O)(CC)[C@H](C)O5)O4)O3)[C@H](C)C[C@@H]2C)O1` (stereo not given in full), the growth in the assay with NCI-H23 lung was 25.8%; with NCI-H226 lung it was 15.3%; with HOP-62 NSCLC, 42.1%; in the assay with NCI-H460 lung, 19.7%; in the assay with HOP-92 NSCLC it was -6.89% (active); with NCI-H522 lung, 13.2%. For the same molecule, the results for the growth with A549/ATCC NSCLC, in the assay on 786-0 renal and in the assay with COLO 205 colon were 30.3%, 47.7% and 21.3%, respectively.
Turning to `CC(C)c1cc(N=O)cc(C(C)C)c1O`, the growth in the assay on NCI-H23 lung was 95.2%; with NCI-H226 lung, 102%; with HOP-62 NSCLC, 101%; in the assay with NCI-H460 lung it was 103%; with HOP-92 NSCLC it was 108%; with NCI-H522 lung, 97.7%. In addition, the growth in the assay with A549/ATCC NSCLC is 97%; with 786-0 renal, 104%; in the assay with COLO 205 colon, 112%.
Regarding `C/C(=N\O)c1ccc(NC(=O)CSc2nnc(-c3ccccc3)n2-c2ccccc2)cc1`, the growth in the assay with NCI-H23 lung was 76.6%; in the assay on NCI-H226 lung it was 72.4%; with HOP-62 NSCLC, 64.7%; with NCI-H460 lung it was 66.7%; in the assay with HOP-92 NSCLC, 30.1%; with NCI-H522 lung it was -34.7% (active). For the same molecule, the growth is 81.9% in the assay on A549/ATCC NSCLC, 80.5% with 786-0 renal and 53.3% in the assay with COLO 205 colon.
Consider `CCn1c(SCCc2ccccc2)nnc1-c1nn(-c2ccc(Cl)cc2Cl)c(-c2ccc(Cl)cc2)c1C`, for which the growth is 62.2% in the assay on NCI-H23 lung; 58% in the assay on NCI-H226 lung; 101% in the assay on HOP-62 NSCLC; 73.7% in the assay on NCI-H460 lung; 85% with HOP-92 NSCLC; 61.1% in the assay on NCI-H522 lung. Besides, the growth was 65.1% in the assay on A549/ATCC NSCLC, 72.9% in the assay with 786-0 renal and 77.7% in the assay with COLO 205 colon.
`S=C(NCc1ccccc1)NCc1ccccc1`: the growth in the assay on NCI-H23 lung was 95%; in the assay with NCI-H226 lung, 97.8%; in the assay with HOP-62 NSCLC, 94.2%; in the assay with NCI-H460 lung it was 103%; in the assay with HOP-92 NSCLC it was 99.3%; with NCI-H522 lung it was 82.4%. Besides, the growth is 86.1% in the assay with A549/ATCC NSCLC, 96.6% with 786-0 renal and 107% in the assay on COLO 205 colon.
With `CC(C)(C)c1ccc(S(=O)(=O)Oc2ccc(NC(=O)C3CCCCC3)cc2)cc1`, the growth in the assay on NCI-H23 lung was 23%; with NCI-H226 lung, 45.4%; with HOP-62 NSCLC, 88.7%; in the assay with NCI-H460 lung it was 44.2%; in the assay on HOP-92 NSCLC it was 39.6%; in the assay on NCI-H522 lung, 25.4%. Moreover, the growth is 41.5% with A549/ATCC NSCLC, 55.4% in the assay on 786-0 renal and 32.4% with COLO 205 colon.
Take `O=S(=O)(O)c1cccc(Nc2ccc3ccccc3c2)c1`: the growth in the assay with NCI-H23 lung is 92%; in the assay with NCI-H226 lung, 86.5%; in the assay on HOP-62 NSCLC, 84.4%; in the assay on NCI-H460 lung, 101%; in the assay on HOP-92 NSCLC, 74.8%; in the assay on NCI-H522 lung, 87.9%. Also, the growth in the assay on A549/ATCC NSCLC was 94.1%; in the assay on 786-0 renal, 104%; in the assay on COLO 205 colon, 97.8%.
As to `O=C1c2ccccc2C(=O)c2c1ccc(C(Br)Br)c2[N+](=O)[O-]`, the growth is 4.98% (active) in the assay on NCI-H23 lung; -1.88% (active) with NCI-H226 lung; 78.4% with HOP-62 NSCLC; 75.2% in the assay with NCI-H460 lung; 38.8% in the assay with HOP-92 NSCLC; 64.1% with NCI-H522 lung. Also, the growth was 94.6% in the assay with A549/ATCC NSCLC, 21.1% in the assay on 786-0 renal and 69.6% in the assay on COLO 205 colon.
Take `CCOC(=O)c1cc(C(=O)c2cc(OC)c(OC)c(OC)c2)n2nc(C)ccc12`: the growth is 39.2% with NCI-H23 lung; 79.5% in the assay with NCI-H226 lung; 51.2% with HOP-62 NSCLC; 9.56% (active) in the assay with NCI-H460 lung; 50.1% in the assay with HOP-92 NSCLC; 3.82% (active) in the assay with NCI-H522 lung. Further, the growth with A549/ATCC NSCLC is 26.8%; with 786-0 renal it was 54.4%; with COLO 205 colon, -39.4% (active).
For `O=C(O)c1ccc(-n2cc(CNc3ccc(Cl)cc3)c(-c3ccccc3)n2)cc1`, the growth with NCI-H23 lung was 98.4%; in the assay on NCI-H226 lung, 99.1%; with HOP-62 NSCLC, 111%; in the assay on NCI-H460 lung, 88.6%; in the assay on HOP-92 NSCLC, 99.9%; with NCI-H522 lung, 75.8%. The results for the growth with A549/ATCC NSCLC, in the assay on 786-0 renal and with COLO 205 colon were 84.6%, 94.7% and 97.8%, respectively.
